# Results: ChEMBL document CHEMBL3988442, “University of Dundee, Small-Polar-MMV Screening Library” (2021)
# For some assays here: Results with a measured potency or affinity are listed apart.
# Legend:
# Parameters in all cases: scale not given: direction of the effect not stated beside the values
# [1] = molecular target: Protein translocase subunit SecA (Escherichia coli (strain K12)) (UniProt P10408); assay: Assay to Identify E. coli SecA ATPase Inhibitors; type: functional; conditions: 30 µM
# [2] = molecular target: T1, Ubiquitin-activating enzyme e1, putative (Leishmania donovani (strain BPK282A1)) (UniProt E9BSI1); assay: Leishmania donovani Ubiquitin Activating Enzyme (LdE1); type: functional; conditions: 30 µM
# T1 sequence (whole entry): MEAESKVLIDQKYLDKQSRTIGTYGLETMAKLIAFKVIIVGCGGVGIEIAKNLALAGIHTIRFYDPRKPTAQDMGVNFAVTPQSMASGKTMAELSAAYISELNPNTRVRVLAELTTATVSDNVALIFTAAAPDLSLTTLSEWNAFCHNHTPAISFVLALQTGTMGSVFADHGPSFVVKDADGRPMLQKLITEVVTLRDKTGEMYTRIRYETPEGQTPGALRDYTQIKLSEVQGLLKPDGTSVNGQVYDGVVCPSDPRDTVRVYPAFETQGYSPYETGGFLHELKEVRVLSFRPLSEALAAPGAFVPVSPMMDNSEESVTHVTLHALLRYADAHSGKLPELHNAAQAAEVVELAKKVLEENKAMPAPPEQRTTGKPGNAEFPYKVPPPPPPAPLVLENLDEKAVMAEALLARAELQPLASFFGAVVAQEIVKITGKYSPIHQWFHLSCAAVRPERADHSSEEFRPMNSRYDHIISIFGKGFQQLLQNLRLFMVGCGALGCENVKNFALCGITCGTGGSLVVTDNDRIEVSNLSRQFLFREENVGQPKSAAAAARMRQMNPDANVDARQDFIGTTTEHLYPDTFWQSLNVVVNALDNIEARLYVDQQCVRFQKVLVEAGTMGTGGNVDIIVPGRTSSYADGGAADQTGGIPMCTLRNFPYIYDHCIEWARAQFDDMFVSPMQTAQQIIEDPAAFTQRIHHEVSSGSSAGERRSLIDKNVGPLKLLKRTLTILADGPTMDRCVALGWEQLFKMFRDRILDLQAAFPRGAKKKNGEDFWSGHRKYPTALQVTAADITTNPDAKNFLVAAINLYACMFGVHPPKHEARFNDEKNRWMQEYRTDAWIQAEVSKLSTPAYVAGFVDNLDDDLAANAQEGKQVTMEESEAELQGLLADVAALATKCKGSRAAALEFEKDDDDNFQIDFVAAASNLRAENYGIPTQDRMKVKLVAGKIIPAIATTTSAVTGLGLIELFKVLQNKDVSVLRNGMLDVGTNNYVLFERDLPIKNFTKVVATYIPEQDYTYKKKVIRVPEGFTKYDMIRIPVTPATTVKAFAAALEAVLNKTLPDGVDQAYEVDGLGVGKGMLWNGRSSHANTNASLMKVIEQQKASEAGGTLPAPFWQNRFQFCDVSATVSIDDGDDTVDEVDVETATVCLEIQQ
# [3] = molecular target: Sialic acid-binding Ig-like lectin 9 (Homo sapiens) (UniProt Q9Y336); assay: Hs-Siglec9 ALPHAscreen SOP 20170721; conditions: 10 µM
# [4] = system: Trypanosoma cruzi; assay: Trypanosoma cruzi phosphomannomutase and mannose-1-phosphate guanylyltransferase assay; type: functional; conditions: 10 µM
# [5] = molecular target: T2, Arginase-2, mitochondrial (Homo sapiens) (UniProt P78540); assay: in vitro enzyme assay to detect the production of urea directly proportional to the activity of Arginase II; type: functional; conditions: 33.3 µM; further: in the data most compounds retested in dose-response had high values
# T2 sequence (whole entry): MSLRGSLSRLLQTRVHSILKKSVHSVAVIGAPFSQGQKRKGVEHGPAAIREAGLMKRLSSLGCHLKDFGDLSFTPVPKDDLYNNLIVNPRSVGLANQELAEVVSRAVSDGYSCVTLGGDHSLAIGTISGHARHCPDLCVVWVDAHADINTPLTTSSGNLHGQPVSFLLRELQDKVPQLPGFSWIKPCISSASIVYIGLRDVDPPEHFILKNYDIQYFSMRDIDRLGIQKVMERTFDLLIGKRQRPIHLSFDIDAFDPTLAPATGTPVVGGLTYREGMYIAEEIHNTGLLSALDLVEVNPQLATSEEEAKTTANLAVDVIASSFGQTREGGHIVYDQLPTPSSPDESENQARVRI
# [6] = molecular target: T3, Proteasome subunit beta (Trypanosoma cruzi) (UniProt O96673); assay: Trypanosoma cruzi proteasome chymotrypsin-like activity (TcProtChymo) assay.; further: in the data most compounds retested in dose-response had high values; type: functional; conditions: 9.37 µM
# T3 sequence (whole entry): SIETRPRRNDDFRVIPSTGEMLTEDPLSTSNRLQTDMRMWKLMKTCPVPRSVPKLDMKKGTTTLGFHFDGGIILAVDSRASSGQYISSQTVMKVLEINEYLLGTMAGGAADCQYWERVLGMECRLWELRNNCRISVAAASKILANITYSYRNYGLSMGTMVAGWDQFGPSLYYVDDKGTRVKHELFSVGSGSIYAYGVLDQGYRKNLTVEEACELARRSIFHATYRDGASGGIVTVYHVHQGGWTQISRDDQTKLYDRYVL
# [7] = species on record: Homo sapiens; assay: To identify inhibition of the IFN signalling (Jak-Stat) pathway via expression of an eGFP reporter gene under the control of an IFN-stimulated response element (ISRE) containing MxA promoter.; type: functional; conditions: 30 µM
# [8] = molecular target: T4, Tyrosyl-tRNA synthetase, putative (Trypanosoma cruzi (strain CL Brener)) (UniProt Q4DSP6); assay: Trypanosoma cruzi tyrosyl tRNA synthetase (TcYRS) _High Tyrosine SOP; type: functional; conditions: 30 µM; further: in the data most compounds retested in dose-response had high values
# T4 sequence (whole entry): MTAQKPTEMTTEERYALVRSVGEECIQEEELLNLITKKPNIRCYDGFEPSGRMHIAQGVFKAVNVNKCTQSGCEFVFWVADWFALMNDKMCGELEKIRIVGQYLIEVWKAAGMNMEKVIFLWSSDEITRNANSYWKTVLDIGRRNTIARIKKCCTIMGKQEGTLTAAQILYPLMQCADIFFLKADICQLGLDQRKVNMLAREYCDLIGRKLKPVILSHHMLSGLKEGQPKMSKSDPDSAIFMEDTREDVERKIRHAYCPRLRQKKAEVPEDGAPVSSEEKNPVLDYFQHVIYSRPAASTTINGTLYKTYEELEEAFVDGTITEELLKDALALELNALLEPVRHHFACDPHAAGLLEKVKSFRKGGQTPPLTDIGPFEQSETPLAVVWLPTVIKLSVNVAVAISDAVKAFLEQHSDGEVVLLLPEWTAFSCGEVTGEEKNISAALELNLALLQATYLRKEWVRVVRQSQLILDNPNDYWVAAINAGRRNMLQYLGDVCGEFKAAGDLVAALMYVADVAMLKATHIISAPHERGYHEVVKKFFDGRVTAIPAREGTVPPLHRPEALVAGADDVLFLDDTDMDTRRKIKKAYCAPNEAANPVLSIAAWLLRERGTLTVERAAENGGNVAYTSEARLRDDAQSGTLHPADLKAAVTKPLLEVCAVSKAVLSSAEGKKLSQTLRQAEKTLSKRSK
# [9] = molecular target: T4, Tyrosyl-tRNA synthetase, putative (Trypanosoma cruzi (strain CL Brener)); assay: Trypanosoma cruzi tyrosyl tRNA synthetase (TcYRS) SOP; type: functional; conditions: 30 µM
# [10] = molecular target: Chromo domain-containing protein 1 (Saccharomyces cerevisiae (strain ATCC 204508 / S288c) (Baker's yeast)) (UniProt P32657); assay: ScCHD-1 Enzyme Inhibition Assay; type: functional; conditions: 30 µM; further: in the data most compounds retested in dose-response had high values
# Sequence of Chromo domain-containing protein 1 (Saccharomyces cerevisiae (strain ATCC 204508 / S288c) (Baker's yeast)) (P32657 whole entry, the tested form may be a part): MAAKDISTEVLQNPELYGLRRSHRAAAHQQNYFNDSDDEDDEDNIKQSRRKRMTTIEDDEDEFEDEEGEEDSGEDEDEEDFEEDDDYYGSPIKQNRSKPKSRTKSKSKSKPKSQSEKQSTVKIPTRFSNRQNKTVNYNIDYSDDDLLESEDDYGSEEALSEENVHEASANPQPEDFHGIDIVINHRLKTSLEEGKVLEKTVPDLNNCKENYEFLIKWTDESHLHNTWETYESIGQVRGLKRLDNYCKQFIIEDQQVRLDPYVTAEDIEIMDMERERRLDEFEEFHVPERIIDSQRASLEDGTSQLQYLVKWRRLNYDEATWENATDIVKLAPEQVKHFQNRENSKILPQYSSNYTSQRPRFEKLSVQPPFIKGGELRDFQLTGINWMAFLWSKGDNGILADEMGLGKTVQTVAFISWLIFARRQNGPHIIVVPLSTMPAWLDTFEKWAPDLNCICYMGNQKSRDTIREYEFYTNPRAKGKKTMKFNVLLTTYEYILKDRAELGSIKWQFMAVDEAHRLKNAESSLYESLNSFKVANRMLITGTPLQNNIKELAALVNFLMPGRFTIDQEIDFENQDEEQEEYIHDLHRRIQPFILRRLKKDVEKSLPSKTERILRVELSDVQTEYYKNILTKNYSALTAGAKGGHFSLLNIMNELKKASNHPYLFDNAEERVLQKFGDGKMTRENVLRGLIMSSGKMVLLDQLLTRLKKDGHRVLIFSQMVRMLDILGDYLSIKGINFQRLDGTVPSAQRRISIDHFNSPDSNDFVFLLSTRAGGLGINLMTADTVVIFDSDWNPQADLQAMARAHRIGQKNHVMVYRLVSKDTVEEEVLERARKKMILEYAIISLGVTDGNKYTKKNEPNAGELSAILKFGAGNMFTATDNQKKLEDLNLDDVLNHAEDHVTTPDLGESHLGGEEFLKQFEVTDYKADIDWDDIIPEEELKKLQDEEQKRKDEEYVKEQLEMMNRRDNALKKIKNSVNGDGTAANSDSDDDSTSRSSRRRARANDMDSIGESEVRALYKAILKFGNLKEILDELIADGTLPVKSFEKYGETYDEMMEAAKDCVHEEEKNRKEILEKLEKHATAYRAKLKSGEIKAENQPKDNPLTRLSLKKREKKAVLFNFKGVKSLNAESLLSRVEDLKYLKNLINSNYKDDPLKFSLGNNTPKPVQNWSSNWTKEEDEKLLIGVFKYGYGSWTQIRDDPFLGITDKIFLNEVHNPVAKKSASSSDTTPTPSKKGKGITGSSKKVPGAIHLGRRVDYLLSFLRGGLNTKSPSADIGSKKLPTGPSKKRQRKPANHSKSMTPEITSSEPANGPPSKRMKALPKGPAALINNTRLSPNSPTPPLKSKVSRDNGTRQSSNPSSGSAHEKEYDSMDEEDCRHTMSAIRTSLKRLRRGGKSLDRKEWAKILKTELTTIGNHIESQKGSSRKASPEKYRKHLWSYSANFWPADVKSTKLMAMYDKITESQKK
# Sequence of Sialic acid-binding Ig-like lectin 9 (Homo sapiens) (Q9Y336 whole entry): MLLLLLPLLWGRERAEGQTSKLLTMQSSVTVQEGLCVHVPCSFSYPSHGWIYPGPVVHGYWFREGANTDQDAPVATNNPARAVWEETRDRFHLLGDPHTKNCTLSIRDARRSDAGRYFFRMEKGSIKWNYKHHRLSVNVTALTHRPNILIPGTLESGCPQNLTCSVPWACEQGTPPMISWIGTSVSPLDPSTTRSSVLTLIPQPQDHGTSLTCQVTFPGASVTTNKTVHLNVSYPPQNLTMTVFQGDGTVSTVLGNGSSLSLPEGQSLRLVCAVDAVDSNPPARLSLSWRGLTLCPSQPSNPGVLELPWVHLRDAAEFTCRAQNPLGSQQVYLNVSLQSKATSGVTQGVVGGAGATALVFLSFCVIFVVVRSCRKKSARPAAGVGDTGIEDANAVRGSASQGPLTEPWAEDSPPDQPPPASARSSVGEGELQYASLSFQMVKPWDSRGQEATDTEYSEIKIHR
# Sequence of Protein translocase subunit SecA (Escherichia coli (strain K12)) (P10408 whole entry): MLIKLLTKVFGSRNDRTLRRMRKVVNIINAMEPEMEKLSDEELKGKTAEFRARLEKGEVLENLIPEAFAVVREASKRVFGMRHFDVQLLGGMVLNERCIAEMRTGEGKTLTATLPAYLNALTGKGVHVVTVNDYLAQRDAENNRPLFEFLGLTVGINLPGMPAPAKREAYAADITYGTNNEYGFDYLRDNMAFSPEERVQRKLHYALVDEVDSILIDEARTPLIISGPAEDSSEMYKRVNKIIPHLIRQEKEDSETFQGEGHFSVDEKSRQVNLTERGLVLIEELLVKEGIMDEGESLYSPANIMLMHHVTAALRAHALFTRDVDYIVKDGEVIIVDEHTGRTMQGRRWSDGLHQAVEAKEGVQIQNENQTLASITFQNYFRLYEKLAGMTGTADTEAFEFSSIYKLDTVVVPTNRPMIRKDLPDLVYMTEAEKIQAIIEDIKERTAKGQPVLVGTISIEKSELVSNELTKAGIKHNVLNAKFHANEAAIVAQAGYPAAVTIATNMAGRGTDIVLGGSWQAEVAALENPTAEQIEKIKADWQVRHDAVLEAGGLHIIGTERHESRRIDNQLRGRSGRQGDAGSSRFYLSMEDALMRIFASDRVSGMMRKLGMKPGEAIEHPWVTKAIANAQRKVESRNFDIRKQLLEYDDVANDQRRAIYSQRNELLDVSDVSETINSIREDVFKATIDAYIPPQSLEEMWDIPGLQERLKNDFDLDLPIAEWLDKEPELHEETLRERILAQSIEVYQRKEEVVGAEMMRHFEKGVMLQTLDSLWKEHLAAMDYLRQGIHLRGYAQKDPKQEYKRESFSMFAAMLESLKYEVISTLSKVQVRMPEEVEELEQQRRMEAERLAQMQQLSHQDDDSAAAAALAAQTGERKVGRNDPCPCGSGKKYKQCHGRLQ
SMILES,Percent Effect [1] [%],Percent Effect [2] [%],Percent Effect [3] [%],Percent Effect [4] [%],Percent Effect [5] [%],Percent Effect [6] [%],Percent Effect [7] [%],Percent Effect [8] [%],Percent Effect [9] [%],Percent Effect [10] [%]
CN(C)C(=O)CCC(=O)NCc1cccnc1-n1cnc2ccccc21,-4.75,-2.7,-1.92,-1.46,-9.44,-1.03,-10.5,1.6,-2.44,0.948
Cc1cncc(C2CCCN(C(=O)c3c[nH]c(=O)[nH]c3=O)C2)n1 (stereo not given),0.496,9.33,-0.809,-4.14,0.885,7.06,6.63,4.23,10,-18.3
Cc1cnn(C2CCCN(C(=O)c3sccc3C#N)C2)c1 (stereo not given),-7.04,0,-9.94,-1.78,-2.05,-3.33,30.2,0.478,1.21,-3.26
COC(=O)N1C[C@H]2CC[C@@H]1CN(Cc1cscn1)C2,-8.16,0,5.89,7.66,-1.05,9.93,28.6,5.85,14.6,-2.59
Cc1cc2c(=O)n3c(nc2s1)CCN(Cc1cnc(C(C)C)nc1)CC3,-1.05,4,-0.31,-7.69,3.98,5.91,28.4,0,5,-25.8
Cn1cc(NC(=O)N2CCC(CN3CCCC3)CC2)ccc1=O,-0.732,7.69,7.22,-1.78,11.1,1.79,14.5,3.35,6.02,0.924
CCn1nc2c(cc1=O)CN(Cc1nc(-c3ccccn3)no1)CC2,-4.5,12.8,-6.79,-0.469,-2.87,14.1,28.1,0.478,6.02,0.402
CC[C@@H]1N(Cc2ccsc2)CCC[C@]12CCC(=O)N2CCOC,-4.26,19.5,-1.28,-3.19,4.11,10.9,-2.54,7.73,7.5,-3.65
CC(C)(C)C(O)CN1CCN(C(=O)c2cccc3ncccc23)CC1 (stereo not given),-3.23,12.8,-15.5,-7.23,-0.41,8.11,-0.457,3.35,10.8,-6.72
CC(C)N1CCO[C@H]2CN(C(=O)c3ccoc3)C[C@H]21,-6.85,3.9,-7.81,-1.66,2.43,4.85,0.754,5.79,10.3,3.83
CNc1nc(C2CCCN2C(C)=O)nc2c1CCN(CC1CC1)C2 (stereo not given),-3.68,9.33,5.24,-0.197,0.885,12.2,6.58,3.17,10,-22.7
CN1CCC(c2ncc3c(n2)CCN(C(=O)CC2C=CCC2)C3)CC1 (stereo not given),1.34,14.7,-4.21,-1.58,3.1,9.03,7.04,12.7,22.5,-23.1
COc1ccc(CN2CCC[C@@H]3CN(C(=O)c4ccco4)C[C@@H]32)cc1,-4.96,11.7,-12.3,-3.6,-4.05,17.6,3.21,3.68,10.3,0.299
CC(C)NC(=O)C(c1ccccc1)N1CCn2c(nnc2C2CC2)C1 (stereo not given),-3.99,15.4,-10.1,7.61,-2.87,4.86,4.59,3.35,20.5,-5.56
CCCN1CCCn2nc(CNS(=O)(=O)c3cccc(C#N)c3)cc2C1,-7.29,8.11,11.2,1.84,2.45,19.4,9.83,6.92,21.9,95
CN(Cc1noc(C2CC2)n1)C1CCN(Cc2ccncc2)C1 (stereo not given),-0.687,20.5,-22.8,6.1,7.38,14.4,12,1.44,22.9,-9.5
CN(C)c1ccccc1C(=O)N1C[C@@H](CN2CCCCC2)[C@@H](CO)C1,-7.49,2.7,6.19,7.27,-5.25,16.6,-22.6,3.72,12.2,-3.83
CN(C)c1ccc(NC(=O)NCc2ccccn2)cn1,-1.7,20.8,-3.66,-3.92,-0.205,11.9,-8.9,5.88,18.8,-9.39
COc1cc(N2CCCC(c3nccn3Cc3cscn3)C2)nc(N)n1 (stereo not given),-4.57,5.41,16.6,6.89,-22.7,15.1,25.7,6.92,14.6,-3.5
Cc1nc(CN(C)C2CCN(CCCOc3ccccc3)C2)no1 (stereo not given),0.729,23.4,-1.5,2.42,-5.94,20.9,8.47,8.82,21.2,-11.3
CCOc1ncccc1C(=O)N1CCCC(c2nccn2CCOC)C1 (stereo not given),-8.34,5.41,1.4,-1.26,-3.85,12.2,9.33,3.72,12.2,2.21
Cc1cnn(CC2CN(CC(=O)N(C)Cc3cccs3)CCO2)c1 (stereo not given),-1.07,5.33,-0.649,-5.82,9.31,13.8,11.2,2.63,2.56,-11.2
Cc1ccc([C@@H]2CN(C(=O)c3csc(C)n3)C[C@H]2NC(=O)C2CC2)cc1,-13.4,2.7,0.978,0.097,-0.35,5.99,23.2,3.72,17.1,-2.85
